Assay results from PubChem BioAssay AID588855 (National Center for Advancing Translational Sciences (NCATS), 2011).
The campaign covered roughly 410,000 compounds. About 5,000 (1.2%) were called active. Roughly 13% stayed inconclusive and do not appear here. The sample as a whole holds a higher share of actives than the screen did. Values without a mark were called inactive. The call rests on the fitted dose curve; in most records, active means well fitted inhibition curve with a large enough effect; inconclusive means small, poorly fitted or top-dose-only effect; inactive means no such curve, though single readings can be large or run the other way.

Assay: qHTS for Inhibitors of TGF-b; further: nearly all actives have a fitted effect of over 65% in size
Conditions: HepG2 CAGA-GFP TGF-b/SMAD3 reporter, GFP fluorescence, 18 h, TGF-beta stimulated, 500 pg/mL final; series mostly up to 46.1 µM; activity, negative = inhibition: at the top concentration
Method in brief: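 Inhibition was scored as loss of TGF-beta-induced (500 pg/mL final, 18 hours, 37 degrees C) GFP in HEPG2 cells carrying a CAGA-GFP reporter, in DMEM with 1% FBS. Well GFP was summed per cell; Activity was normalised to unstimulated and stimulated DMSO wells, then concentration-response fitting.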
On the % scale 0 is the no-effect control and ±100 the full control effect; potency means the concentration at half of the fitted maximal effect.

SMILES | activity, negative = inhibition [%] | Potency
CC(C)(C)c1ccc(C(=O)Nc2ccc3c(c2)CCCN3C(=O)c2cccs2)cc1 | 30.1 | –
CCCCN(CC)CCCNC(=O)c1nn(C)c2c1CSc1ccccc1-2 | -0.617 | –
CCOC(=O)c1c(SCC(=O)Nc2cccc(C)c2C)nc(=O)[nH]c1C | 14.4 | –
COc1ccc(N(Cc2ccc(N(C)C)cc2)C(=O)c2ccc(S(C)(=O)=O)cc2)cc1 | 5.12 | –
O=C(COC(=O)C1CCCO1)Nc1nc(-c2ccc(F)cc2)cs1 (configuration not stated) | -6.26 | –
Cc1ccc2nc(-c3ccc(O)cc3)c(Nc3ccc4c(c3)OCO4)n2c1 | -25.9 | –
CC(=O)c1ccc(NC(=O)CSc2c(C(C)C)cnc3c2c(=O)n(C)c(=O)n3C)cc1 | -24.6 | –
COc1ccc(C(=O)Nc2ccc(-n3nncc3-c3ccccc3)cc2)cc1OC | 13.3 | –
CCN(CC)S(=O)(=O)c1cc(C(=O)Nc2cc(S(=O)(=O)N3CCOCC3)ccc2N2CCCC2)ccc1F | -17.7 | –
Cc1cc(C)cc(NC(=O)CSc2oc(-c3ccccc3)nc2S(=O)(=O)c2ccc(Cl)cc2)c1 | 4.95 | –
CC1CC(C)CN(C(=O)C2CC(=O)N(c3ccc(F)cc3)C2)C1 (configuration not stated) | 7.86 | –
CCc1ccc(CNC(=O)c2cc3cc4ccc(OC)cc4nc3o2)cc1 | 1.92 | –
COc1ccc(-c2nc(CN3CCC(C(=O)NCCN(CC(C)C)CC(C)C)CC3)c(C)o2)cc1OC | -4.59 | –
CCc1cnc2c(c1SCC(=O)N1CCC(C)CC1)c(=O)n(C)c(=O)n2C | 0.0678 | –
CCC(=O)N1c2ccccc2CC1C(=O)N1CCN(c2ccccc2)CC1 (configuration not stated) | 0.154 | –
Cc1csc(NCC(=O)c2c[nH]c3ccccc23)n1 | -1.4 | –
Cc1cc(=O)oc2cc(OCC(=O)N3CCN(c4ccc(F)cc4)CC3)c(Cl)cc12 | 5.48 | –
CC(C)c1ccc2c(c1)c(SC(C)(C)C)c(CC(C)(C)C(=O)O)n2Cc1ccc(Cl)cc1 | – | 10 µM (active)
COc1cc(SC#N)ccc1N=Cc1c(C)[nH]n(-c2ccc(C)cc2)c1=O | – | 10 µM (active)
Cc1onc(-c2c(F)cccc2Cl)c1C(=O)N(C)CC(=O)Nc1cccc(F)c1 | -2.61 | –
COc1ccc(C)cc1S(=O)(=O)N1CCN(S(=O)(=O)c2cc(C(=O)O)ccc2C)CC1 | – | 6.31 µM (active)
COc1ccc(CCN2C(=O)C(C)=C(C)C2=O)cc1OC | 1.46 | –
O=S(=O)(NCCOc1cccc2cccnc12)c1ccc(F)cc1 | -15.5 | –
O=CNc1cc(-c2ccc(C(=O)N3CCOCC3)cc2)cn2c(-c3ccc(F)cc3)cnc12 | -0.898 | –
CCN(CC)C(=O)C1=C(C)N(Cc2ccc(C(C)(C)C)cc2)C(=O)C(CC(=O)NCc2cccc3ccccc23)C1 (configuration not stated) | – | 17.8 µM (active)

SMILES | activity, negative = inhibition [%] | Potency
O=C(Nc1cccc(Cl)c1)c1csnn1 | 18.8 | –
COc1ccc(N=C2SC(C(=O)Nc3ccc(F)cc3)CC(=O)N2C)cc1 (configuration not stated) | 3.67 | –
Cc1ccc(S(=O)(=O)N(CC(=O)N/N=C/c2ccc(F)cc2)c2cccc3cccnc23)cc1 | -1.79 | –
Cn1c(N)c(C(=O)COC(=O)/C=C/c2cccc(C(F)(F)F)c2)c(=O)n(C)c1=O | -3.63 | –
CC1CCN(c2nc3ccc(C(=O)N4CCN(c5ccccc5)CC4)cc3s2)CC1 | -18.9 | –
O=C(Nc1ccccc1)Oc1cccc2cccnc12 | – | 8.91 µM (active)
CCOC(=O)c1ccccc1NC(=O)c1sc2nc(-c3ccc(F)cc3)cn2c1C | -6.41 | –
CC(C)(C)c1ccc(C(=O)N2CCC(c3nc(-c4ccc(S(=O)(=O)N5CCCC5)cc4)no3)CC2)cc1 | 0 | –
CCOC(=O)Cn1c(=O)n(C2CCCCC2)c2nc(-c3cccc(OC)c3)nc(C(N)=O)c21 | 1.49 | –
O=C(Nc1cc(C(F)(F)F)ccc1Cl)c1nc2ccccc2nc1N1CCCCC1 | 12.6 | –
COc1cc(NC(=O)c2[nH]cnc2C(N)=O)cc(C(=O)Nc2cccc(C(F)(F)F)c2)c1 | – | 4.47 µM (active)
Clc1ccc(Nc2nc(-c3cccs3)cs2)nc1 | – | 11.2 µM (active)
CNc1ccc(-c2nc(-c3ccco3)no2)cc1[N+](=O)[O-] | -2.19 | –
CCC1=Nc2cc(C(=O)NCCCN3CCOCC3)ccc2Sc2ccc(Br)cc21 | -10.2 | –
COc1ccc(-c2csc(NC3OC(=O)c4ccccc43)n2)cc1 (configuration not stated) | – | 10 µM (active)
Cc1nc(N2CCOCC2)c2c(C(=O)NCc3cccc(Cl)c3)c(C)oc2n1 | -6.9 | –
CC(=O)c1ccc(Nc2nc(C(N)c3ccccc3)cs2)cc1 (configuration not stated) | -0.831 | –
O=C(Cc1ccccc1)NNC(=O)C1CCN(c2ncccn2)CC1 | 2.56 | –
Cc1ccc(-c2cccc([C@H]3[C@@H]4C=CC[C@@H](C)[C@@H]4C(=O)N3Cc3ccccc3)c2)cc1 | – | 20 µM (active)
COc1cccc(-c2n[nH]c3c2C(c2cccc(O)c2)N(C)C3=O)c1 (configuration not stated) | -2.1 | –
Cc1nc2nc(SCC(=O)NC3CCC(C)CC3)nn2c(C)c1Cc1ccccc1Cl (configuration not stated) | -30.1 | –
Cc1cc(=O)n(CC(=O)Nc2cccc([N+](=O)[O-])c2)c(-n2nc(C)cc2C)n1 | 0 | –
COc1ccc2[nH]c3c(c2c1)CCN1C(=O)C(CC(=O)NCCCN(C)C)C[C@H](C(=O)N2CCOCC2)[C@@]31CCC1CCCC1 (some centres not stated) | 3.02 | –
Cc1nnc(SC(C(=O)Nc2cc(Cl)cc(Cl)c2)c2ccccc2)[nH]c1=O (configuration not stated) | – | 17.8 µM (active)
Brc1ccc(C2=CC(c3ccco3)n3ncnc3N2)cc1 (configuration not stated) | 64.9 | –

SMILES | activity, negative = inhibition [%] | Potency
CCc1ccc(C2C(C(=O)Nc3ccccc3)=C(C)Nc3c(C(=O)Nc4ccc(C)cc4)cnn32)cc1 (configuration not stated) | -29.9 | –
CC1=C(C(=O)N2CCOCC2)CC(CC(=O)NCCN2CCOCC2)C(=O)N1CCC1=CCCCC1 (configuration not stated) | 7.65 | –
O=C(Nc1ccc(Cl)cc1)Nc1nnc(/C=C/c2ccccc2)s1 | – | 7.08 µM (active)
Cc1ccccc1CNC(=O)CSc1nnc(C)c2c(C)n(-c3ccccc3)nc12 | 1.99 | –
Cc1ccc(Cn2cnc3c(cnn3C(C)(C)C)c2=O)c(F)c1 | -14.2 | –
COc1ccc(C(=O)COC(=O)CCCC(=O)Nc2cc(C(F)(F)F)ccc2Cl)cc1 | 0 | –
CCOc1ccc(CNC(=O)c2ccc3nc(CC)c(CC)nc3c2)cc1OC | 15.4 | –
COc1cccc(-c2cccc(NC(=O)C3CCN(C4CCC4)CC3)c2)c1 | -0.372 | –
Cc1ccc(NC(=O)c2cccnc2C(=O)Nc2ccc(C)cc2)cc1 | -10.9 | –
O=C(Nc1ccccc1F)C(c1ccccc1)N1Cc2ccccc2C1=O (configuration not stated) | -8.24 | –
O=C(CSc1ncc(S(=O)(=O)c2ccc(Br)cc2)c(=O)[nH]1)Nc1ccc2c(c1)OCCO2 | 32.6 | –
Cc1csc[n+]1CCC1CCCCC1 | 0.0338 | –
COc1ccccc1Nc1c2c(nc3ccc(NC(=O)/C=C/c4cc(OC)c(OC)c(OC)c4)cc13)CCCC2 | – | 4.47 µM (active)
COc1cc(OC)c(OC)cc1/C=C1\C=Cc2ccccc21 | -25.2 | –
Cc1ccc(S(=O)(=O)n2nc(C)c(S(=O)(=O)N3CCCCCC3)c2C)cc1 | 11 | –
O=C(NCCCN1CCOCC1)c1cc(-c2ccccc2F)no1 | -4.7 | –
Cc1ccc(C)c(N2CCN(S(=O)(=O)c3ccc4c(c3)oc(=O)n4C)CC2)c1 | -8.2 | –
O=C(Nc1ccc(Br)cc1)c1ccc(Br)c(S(=O)(=O)NCc2ccccc2)c1 | – | 12.6 µM (active)
CC(NC(=O)CCC(=O)N1CCN(S(=O)(=O)c2ccc(Cl)cc2)CC1)c1ccccc1 (configuration not stated) | -13.8 | –
O=C(NCc1ccc(F)cc1)c1ccc2nc(N3CCCCC3)sc2c1 | -18.5 | –
COC(=O)CCc1ccccc1S(=O)(=O)N(CCC(=O)OC)Cc1ccccc1 | -14.8 | –
COc1cccc(-c2cc3nc4c(c(N5CCC6(CC5)OCCO6)n3n2)CCCC4)c1 | – | 12.6 µM (active)
c1ccc2cc3c(NCCN4CCOCC4)ccnc3cc2c1 | – | 3.98 µM (active)
Cc1ccc(S(=O)(=O)NCc2nc3nc(C)cc(C)n3n2)cc1 | 18.1 | –
Cc1cccc(CN2CCN(C3CN(Cc4ccccc4)S(=O)(=O)C3)CC2)c1 (configuration not stated) | -23.2 | –

SMILES | activity, negative = inhibition [%] | Potency
Nc1ccc(Nc2ccccc2)cc1 | – | 14.1 µM (active)
COc1ccc(C(=O)COC(=O)c2ccc([N+](=O)[O-])s2)cc1OC | -5.53 | –
CCOc1ccc(-c2n[nH]c3c2C(c2ccccc2OC)N(c2ccc(Br)cc2)C3=O)cc1 (configuration not stated) | 1.86 | –
COc1ccc(S(=O)(=O)n2nc(C)c(S(=O)(=O)N3CCCCCC3)c2C)cc1 | -19.1 | –
Cc1ccc(NC(=O)c2ccc3[nH]c(C)cc(=O)c3c2)c(C)c1 | -2.49 | –
COc1ccc(CCNC(=O)c2cn(C)c3ccc(S(=O)(=O)N(C)C4CCCCC4)cc3c2=O)cc1OC | 16 | –
Cc1ccn2c(-c3csc(Nc4ccc(C(=O)O)cc4)n3)c(C)nc2c1 | -5.02 | –
O=C(Nc1cccc(F)c1)NC1CCCCCCC1 | 0 | –
CC(C)OCCCn1c(SCC(=O)c2ccccc2)nc2c(sc3ccccc32)c1=O | -15.3 | –
CCCc1nn2c(=O)cc(COC(=O)c3ccc(NC(=O)COc4ccc(F)cc4)cc3)nc2s1 | -0.265 | –
CCOC(=O)C[C@H]1c2ccc(C(F)(F)F)cc2S(=O)(=O)N1c1ccccc1 | – | 14.1 µM (active)
CCS(=O)(=O)N1CCc2cc(C(=O)N3CCN(c4ccccc4OC)CC3)ccc21 | -25.2 | –
CC(OC(=O)/C=C/c1ccccc1)C(=O)NC1CCCCC1C (configuration not stated) | -16.4 | –
Cc1noc(C)c1COc1ccc(C(=O)NCCOc2ccccc2)cc1 | -6.19 | –
Cc1ccc(S(=O)(=O)c2nc(-c3cccs3)oc2NCc2cccnc2)cc1 | -15.5 | –
CCOc1cc(C2C(C(=O)c3ccco3)=C(O)C(=O)N2Cc2ccccc2)ccc1O (configuration not stated) | -23 | –
O=C(/C(=C/c1cccc(Cl)c1)c1nc2ccccc2[nH]1)c1ccccc1 | – | 3.16 µM (active)
CC(=O)c1nn(-c2ccc(OC(F)(F)F)cc2)nc1Nc1ccccc1 | -3.72 | –
COc1cc(NC(=O)c2noc3c2CSc2ccccc2-3)cc(OC)c1OC | -8.23 | –
Cc1ccc(Cl)cc1NC(=O)NC1COc2ccccc2C1 (configuration not stated) | 64.3 | –
O=C(NCCCN1CCN(c2cccc(Cl)c2)CC1)c1nnc(Cc2ccc(F)cc2Cl)o1 | – | 10 µM (active)
CN(C)C(=O)c1cccc(-c2cnc3sc(NCc4ccc5c(c4)OCO5)nn23)c1 | – | 10 µM (active)
